Source: PubChem (National Center for Advancing Translational Sciences (NCATS))
D2 ag-1 – activates the human D2 dopamine receptor | P14416 | HEK293 T-REx D2 cells, calcium flux agonist mode | activation, % at 2 µM | 340,000 compounds, 0.53% hits | AID 485358;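 active = activation over 3 SD above normal in the single-dose calcium agonist read, cut at about 30% in these data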
Target sequence (P14416 whole entry, looked up): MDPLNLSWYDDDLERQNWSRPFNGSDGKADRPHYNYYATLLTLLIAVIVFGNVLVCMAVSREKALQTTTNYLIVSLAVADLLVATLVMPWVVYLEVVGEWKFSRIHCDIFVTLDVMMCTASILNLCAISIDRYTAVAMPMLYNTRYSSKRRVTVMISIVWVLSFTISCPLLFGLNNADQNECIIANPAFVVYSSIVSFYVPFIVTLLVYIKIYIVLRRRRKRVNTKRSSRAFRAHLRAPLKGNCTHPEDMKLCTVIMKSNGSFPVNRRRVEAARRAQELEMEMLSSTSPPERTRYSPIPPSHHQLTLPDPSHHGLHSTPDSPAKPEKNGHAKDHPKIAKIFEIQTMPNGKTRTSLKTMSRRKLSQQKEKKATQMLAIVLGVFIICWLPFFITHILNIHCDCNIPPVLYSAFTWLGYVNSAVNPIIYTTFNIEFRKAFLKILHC
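Agonism is scored from calcium flux in a force-coupled, inducible HEK293 cell line expressing D2, read kinetically for 180 s after compound addition against dopamine controls.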
D2 PAM-1 – positive allosteric modulators of human D2 dopamine receptor. P14416. DiscoveRx D2 beta-arrestin cells, luminescence, 90 min; 100% = 57 uM dopamine signal. potentiation, % (concentration not given with the values). 360,000 compounds, 0.23% hits. AID 624464; in the data active = potentiation above about 50%; inconclusive = mostly about 30% to 49%
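D2 cells co-treated with compound plus 50 nM dopamine (EC20) for 90 min at 37 deg C to detect potentiation. Beta-arrestin recruitment was read as enzyme-fragment luminescence after 1 h at ambient temperature. Full response was set by 57 uM dopamine.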
D2 PAM-2 – D2 dopamine receptor (human) potentiation | P14416 | HEK293 T-REx D2, calcium flux, EC20 dopamine potentiation | potentiation, % at 10 µM | 340,000 compounds, 0.34% hits;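 active = potentiation over 3 SD above the plate norm, cut at about 30% in these data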
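Tetracycline-induced Hek293 Trex D2 cells, force-coupled to calcium, loaded with no-wash calcium dye. Compound added with 180 s kinetic read for agonism, then EC20 dopamine and a further 180 s read for potentiation.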
D2 ag-2 – human D2 receptor agonism in beta-arrestin assay; activation, % (no concentration beside the values); 360,000 compounds, 0.084% hits; AID 624465; DiscoveRx PathHunter D2 beta-arrestin, luminescence, 90 min; 100% = 57 uM dopamine signal; in the data active = activation above about 40%; inconclusive = between about 15% and that limit
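Agonist mode: compounds alone added to overnight-plated D2 PathHunter cells for 90 min at 37 C, with 57 uM final dopamine (EC100) defining full response. Beta-arrestin recruitment detected by chemiluminescent reagent, read after 1 h at ambient temperature.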
D2 antag – antagonizes the human D2 dopamine receptor; HEK293 TREx D2 cells, calcium flux, dopamine EC80; 340,000 compounds, 2% hits; AID 485344; inhibition, % at 10 µM; in the data active = inhibition above about 30%; inactive = below that, where a call was filed
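Dopamine at EC80 is the agonist stimulus; test compounds precede it by 180 s. Calcium flux read kinetically in a force-coupled, inducible HEK293 T-REx D2 cell line.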
Of the large screens only hits and unclear results are named; the others gave an inactive call. Shown are actives, neighbours in structure and some others; about 2.4% of the full set was active somewhere.

Oc1ccc2ccccc2c1C1Nc2cccc3cccc(c23)N1	D2 PAM-1 50.5, D2 ag-2 inconclusive
O=C(NC1CCN(Cc2ccccc2)CC1)C1CCN(S(=O)(=O)c2ccc(Cl)cc2)CC1	D2 antag 33
CC(C)CCN1CCN(Cc2cccc3nonc23)CC1CCO (stereo not given)	D2 antag 54
CC1CCCN(Cc2c(O)ccc3c4c(c(=O)oc23)CCCC4)C1 (stereo not given)	D2 antag 36
CN(c1cccc(NS(=O)(=O)c2cccs2)c1)S(C)(=O)=O	D2 PAM-2 30.4
CCCCN1CCCCC1(C)C(=O)NCc1cccc(OC)c1 (stereo not given)	none (no result: D2 ag-1, D2 PAM-2, D2 antag)
COc1cc2nc(Nc3ccc(C)c(C)c3)nc(N)c2cc1OC	D2 antag 30
NC(=O)CCCCC(=O)OCCCc1cccs1	D2 PAM-2 31.3
CCOc1ccc(-n2c(=O)c3c4c(sc3n(CC(=O)Nc3cccc(C(F)(F)F)c3)c2=O)CCCCC4)cc1	none (no result: D2 ag-1, D2 PAM-1, D2 ag-2, D2 antag)
CCC(C(=O)NCCC(C)C)N(C(=O)Cn1nnc(-c2ccc(C)cc2)n1)c1cccc(O)c1 (stereo not given)	none (no result: D2 PAM-1, D2 ag-2, D2 antag)
Nc1ncnc(Nc2ccccn2)c1[N+](=O)[O-]	D2 antag 31
COc1ccnc(Oc2ccc(F)cc2)c1C(=O)N/C=N/OCc1cccc(F)c1	none
CC(C)c1ccc2nc(N)sc2c1	none
COc1ccc(C(=O)NCCSCc2cccc(Cl)c2)cc1OC	D2 antag 32
O=C(CN1CCN(c2ccc(O)cc2)CC1)Nc1ccc2c(c1)OCCO2	D2 ag-1 36, D2 ag-2 inconclusive
CCOC(=O)C1(CCc2ccccc2)CCN(Cc2cnc(N(C)C)s2)CC1	D2 antag 51
COc1ccc(S(=O)(=O)Nc2cccc(N(C)S(C)(=O)=O)c2)cc1Br	none
Cc1noc(C)c1COC(=O)CCOc1ccccc1	none
Cc1cc(C(=O)NC2CCCC2)c2ccccc2n1	none (no result: D2 ag-1, D2 antag)
CCN(CC(=O)NCc1ccc(Cl)cc1)C(=O)COc1cccc(Cl)c1	D2 antag 33
COc1cccc(NS(=O)(=O)c2ccc3[nH]cc(C(=O)N(C)C4CCCCC4)c(=O)c3c2)c1	none (no result: D2 PAM-1, D2 ag-2, D2 antag)
Cc1cc(Nc2ccccc2)nn1C(=O)c1ccc([N+](=O)[O-])cc1	D2 PAM-1 56
CCOC(=O)CNC(=O)Cn1cnc2sc(C)c(S(=O)(=O)N3CCOCC3)c2c1=O	none
COC(=O)c1ccc(Cl)cc1NC(=O)N(Cc1ccc(C)o1)C1CCN(C(C)=O)CC1	none (no result: D2 PAM-1, D2 ag-2, D2 antag)
COc1ccc(-n2ncc3c(NCc4ccco4)ncnc32)cc1	none
CC1CN(C(=O)CCC(=O)NCc2cccc(Cl)c2)c2ccccc2S1 (stereo not given)	none (no result: D2 PAM-1, D2 ag-2, D2 antag)
O=S(=O)(c1cccs1)N1CCN(C/C=C/c2ccccc2)CC1	none
N#CCCN(C1CCCCC1)S(=O)(=O)c1cccc2nsnc12	none
CCCCCOP(=O)(OCCCCC)C1(NS(=O)(=O)c2ccccc2)C=CC(=O)c2ccccc21 (stereo not given)	D2 PAM-1 90.2, D2 ag-2 inconclusive
Cc1ccc2oc(C(Cl)(Cl)Cl)cc(=O)c2c1	D2 PAM-1 76
CCC(=O)Nc1cccc(NC(=O)c2ccccc2Cl)c1	none (no result: D2 PAM-2)
CCOc1cc(CNCc2ccccc2)ccc1OCc1ccc(Cl)cc1	none (no result: D2 ag-1, D2 PAM-2, D2 antag)
O=C(Nc1ccccc1F)c1ccc2c(Cl)c3c(nc2c1)CCC3	none (no result: D2 PAM-1, D2 ag-2, D2 antag)
CCN1CCC[C@H]1CNC(=O)c1cc(S(N)(=O)=O)ccc1OC	D2 antag 87 (no result: D2 PAM-1, D2 ag-2)
O=C(COC(=O)c1nsc(Cl)c1Cl)NC1CCCCC1	none
Cc1ccc(C(=O)C(C)OC(=O)CNS(=O)(=O)c2ccc(C)cc2)cc1 (stereo not given)	none
Cc1csc2nc(COC(=O)c3ccc(F)cc3)cc(=O)n12	none (no result: D2 PAM-1, D2 ag-2, D2 antag)
CS(=O)(=O)N(CC(=O)Nc1ccc(Br)cc1)c1ccccc1Br	none (no result: D2 PAM-1, D2 ag-2, D2 antag)
Cc1ccccc1C(=O)NNC(=S)NC(=O)c1ccccc1	D2 ag-1 51
FC(F)Oc1ccc(N=C2SCC3CCCCN23)cc1 (stereo not given)	D2 PAM-2 36.4
CCSc1c(-c2ccccc2)nc2c(C)cccc2c1C(=O)O	D2 ag-1 34
CN1CCN(c2cc(-c3ccccc3)nc3cc(-c4ccc(F)cc4)nn23)CC1	D2 antag 54
CN1CCN(CCCN2c3ccccc3Sc3ccc(Cl)cc32)CC1	D2 antag 72 (no result: D2 ag-1, D2 PAM-1, D2 PAM-2, D2 ag-2)
Cc1ccc(C(=O)NC(=S)Nc2cccnc2Cl)cc1	D2 PAM-2 40.1
Cc1ccc(NC(=O)Cn2c(=O)n(CCCCCC(=O)NCc3ccc(F)cc3)c(=O)c3sccc32)cc1C	none (no result: D2 PAM-1, D2 ag-2, D2 antag)
CC(O)CNCCNCc1c(OCc2ccccc2)ccc2ccccc12 (stereo not given)	D2 PAM-2 32
NNc1ncnc2c1cnn2-c1ccccc1	D2 antag 31
O=C(O)c1cc2cc(S(=O)(=O)O)ccc2cc1O	none (no result: D2 ag-1, D2 PAM-2, D2 antag)
Cc1cc(OCC(=O)O/N=C(\N)c2ccccc2)ccc1Br	D2 ag-1 30.2
Cc1cccc(NS(=O)(=O)c2ccccc2)n1	D2 antag 31
O=C(CNC(=O)c1ccc2c(c1)OCCO2)N/N=C/c1ccco1	none
O=S(=O)(c1ccc(F)cc1)N1CCN(CC(O)COCc2cccs2)CC1 (stereo not given)	none
CC1CCC/C(=N/Nc2nc3ccccc3s2)C1 (stereo not given)	none
N#Cc1cccc(C(c2nnnn2C2CCCC2)N2CCC(Cc3ccccc3)CC2)c1 (stereo not given)	D2 PAM-2 40
CCOC(=O)c1cc(-c2ccc(F)cc2)n(CCC(=O)Nc2cc(OC)cc(OC)c2)c1C	none (no result: D2 PAM-1, D2 ag-2, D2 antag)
Cc1ccc(S(=O)(=O)c2nnn(CC(=O)Nc3ccccc3C)c2N)cc1	none (no result: D2 PAM-1, D2 ag-2, D2 antag)
COc1ccc([N+](=O)[O-])cc1NC(=O)C(C)OC(=O)Cn1[nH]c(=O)c2ccccc2c1=O (stereo not given)	D2 antag 36
CCc1cc(C(=O)Cc2cnn(-c3ccccc3)c2)c(O)cc1O	none
CCc1ccccc1OCCCCN1CCCCC1	D2 antag 89
COC(=O)C(Cc1ccccc1)NS(=O)(=O)c1ccccc1Br (stereo not given)	none
CCOc1ccc(NS(=O)(=O)c2cc(NC(=O)CCS(=O)(=O)c3ccc(C)cc3)ccc2OC)cc1	D2 antag 33
